SMILES strings stand for the structures. “And” between values parts separate entries of the source, which are not always exact repeats. Equal values may be shown once. This is part of a sample that, as a whole, favours compounds with a hit. Of some 83,000 tested, about 20% had one in any assay.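 Activity criterion: percent growth below 10, measured after cells in 96-well plates were exposed to a single compound concentration for 48 hours.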 Values without a mark were called inactive. The source made the active and inactive calls.

This experiment concerns MDA-MB-468 breast. Put plainly: NCI-60 one-dose screen, 48 h (100 = growth as untreated, 0 = no growth, -100 = all killed). The settings on record: 10 µM unless noted.
Take `COc1cc2nc(N3CCC[C@@H](NC(=O)C4COc5ccccc5O4)C3)nc(N)c2cc1OC` (some centres not stated): the growth was 108% and 103%. Next, `O=C(Nc1nc(Cl)nc(Nc2ccc(N3CCOCC3=O)cc2)n1)c1ccc(Cl)s1`: 68.1%. With `C=C(CNCCc1ccc(O)cc1)[C@@H]1CC[C@]2(CO)CC[C@]3(C)[C@H](CC[C@@H]4[C@@]5(C)CCC(NCCO)C(C)(C)[C@@H]5CC[C@]43C)[C@@H]12` (some centres not stated), the growth is -84.3% (active).

Take `C=CCn1c(C)nc2cc(Nc3nc(N4CCOCC4)nc4nc[nH]c34)ccc21`: the growth was 85.1%. Next, `COc1ccc(C(=O)c2ccc(OC)c(OC)c2OC)cc1`: -7.95% (active) and -19% (active); `COc1ccc(S(=O)(=O)N(C)c2oc(-c3ccc(Cl)cc3)nc2C#N)cc1`: 32.1%; `c1ccc(-c2cn3nc(-c4c[nH]c5ccccc45)sc3n2)cc1`: 77.9%.

For `CCSCC1CC(O)(c2ccccc2)C(c2ccccc2)C(c2ccc(F)cc2)O1` (configuration not stated), the growth is -18% (active). Next, `Cc1ccccc1NC(=O)/C=C/c1ccc(OCCOc2ccc3c(C)cc(=O)oc3c2)cc1`: 104%; `CC1(C)CC[C@]23CC[C@]4(C)[C@H](CC[C@@H]5[C@@]6(C)C/C(=C/c7ccncc7)C(=O)C(C)(C)[C@@H]6CC[C@]54C)[C@H]2[C@H]1OC3`: 91.1%; `O=C1CC(c2cccc(-c3cccnc3)c2)=Nc2ccc(Br)cc2N1`: 10.5%. Next, `CCOc1ccc(Nc2ccnc3cc(Cl)ccc23)cc1`: -1.66% (active).

The values above are taken from PubChem BioAssay (NCI).
